Bioassay records deposited in PubChem by National Center for Advancing Translational Sciences (NCATS).
Only some compounds are listed: those with a hit (about 2.4% of all), similar ones and a draw of the others.
aSyn rescue: qHTS of alpha-syn Inhibitors; Yeast expressing alpha-synuclein, growth rescue, BacTiter-Glo, 24 h; Potency, µM (highest dose often 46.1 µM), actives largely listed as activators; hit rate 0.14% among 370,000; further: nearly all actives have a fitted effect of over 65% in size
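Rescue of yeast growth: cells expressing toxic alpha-synuclein, induced in galactose at OD600 0.02, incubated with compound 24 h at 30 C. ATP luminescence quantified growth; inhibitors of toxicity appear as activators.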
Abeta yeast res: qHTS for compounds that reverse cellular toxicity of Amyloid beta (A-beta) peptide in yeast: Primary Screen; yeast expressing A-beta42, growth rescue, OD600, 48 h; response scale: 0% DMSO, 100% iron-clioquinol control; Potency, µM (top dose mostly 46.1 µM), usual class: activators; hit rate 0.063% among 410,000; further: nearly all actives have a fitted effect of over 55% in size
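Yeast A-beta toxicity model in growth medium with pinned compounds, 48 h at 30 C; growth read as absorbance at 600 nm. Normalized to FeCl3/clioquinol equimolar mix (positive) and DMSO (negative).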
AT treatment: qHTS Assay for Identifying a Potential Treatment of Ataxia-Telangiectasia | F2112 A-T fibroblasts, KAP-1 phosphorylation AlphaLISA; neocarzinostatin DNA damage 30 min before lysis | Potency, µM (top dose mostly 57.5 µM), hits mostly activators | hit rate 0.19% among 320,000; further: nearly all actives have a fitted effect of over 45% in size
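ATM-like activity read as KAP-1 phosphorylation via AlphaLISA donor/acceptor antibody pairs after lysis and 6 hr at 25C. Cells were ATM-null patient fibroblasts (F2112, hTERT), dosed 60 min, then exposed to the DSB inducer NCS for 30 min.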
TDP43 rescue: qHTS of TDP-43 Inhibitors; TDP-43 expressing yeast growth rescue, BacTiter-Glo, 24 h; Potency, µM (titrated, usually from 46.1 µM), most hits filed as activators; hit rate 1.8% among 410,000; AID 652104, 2013; further: nearly all actives have a fitted effect of over 50% in size
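Growth rescue of TDP-43-toxic yeast measured as ATP luminescence (BacTiter-Glo). Cells grown to mid-log in raffinose, induced in galactose at OD600=0.02, exposed to compound 24 hr at 30 deg C.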
Mito fusion act: qHTS Assay for Small Molecule Inhibitors of Mitochondrial Division or Activators of Mitochondrial Fusion; S. cerevisiae fusion-defective mutant growth rescue, CellTiterGlo 48 h; Potency, µM (titrated, usually from 46.1 µM), most hits filed as activators; hit rate 0.23% among 320,000; AID 485298, 2010; further: nearly all actives have a fitted effect of over 45% in size
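Temperature-sensitive fusion-defective S. cerevisiae (e.g. fzo1-1, mgm1-5) were grown with compound in YPEG medium (3% ethanol, 3% glycerol) for 48 hours at 37C. Growth rescue was measured as viability by CellTiterGlo luminescence after 10 minutes at ambient.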
FUS yeast rescue: qHTS for Suppressors of FUS Proteinopathy: Primary screen using FUS-linked yeast assay. Potency, µM (highest dose often 76.6 µM), usual class: activators. hit rate 0.24% among 390,000. S. cerevisiae FUS-expressing, growth rescue, OD600, 24 h; further: nearly all actives have a fitted effect of over 55% in size
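Yeast FUS proteinopathy model; galactose-induced FUS (2%), starting OD 0.005. Cpds in dilution series, 24hr, 30C, 99% humidity. Abs 600 nm growth. Pos ctrl CP55940 (top 92uM final); neg ctrl DMSO.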
Numbers stand for hits; – = inactive; ? = inconclusive; · = not tested or not shown; [ ] = dose if it differs, or a comment. The call rests on the fitted dose curve; in most records, active means well fitted curve in the direction sought with a large enough effect; inconclusive means small, poorly fitted or top-dose-only effect, or another doubt; inactive means no such curve, though single readings can be large; an effect the other way counts as inactive or inconclusive.

SMILES | aSyn rescue | Abeta yeast res | AT treatment | TDP43 rescue | Mito fusion act | FUS yeast rescue
COC(=O)[C@]1(CNS(=O)(=O)C2CC2)CC(=O)N(C)[C@@H]1c1ccccc1 | · | · | · | · | · | –
CC(=O)Nc1ccc(NCN2C(=O)C3C4CCC(C4)C3C2=O)cc1 (stereo not drawn) | – | – | – | 25.1µM | – | –
CCOC(=O)c1c(C)c(C(=O)NCCc2ccc(OC)cc2)c(C)n1C | · | – | · | – | · | –
O=C(NCC(c1cccs1)N1CCc2ccccc21)c1ccccc1 (stereo not drawn) | – | – | – | – | ? | –
Cc1ccccc1Cc1c(C)nc2nc(SCC(=O)NCCc3ccc(Cl)cc3)nn2c1C | · | – | · | 31.6µM | · | –
CCCCNC(=O)c1nn(C)c2c1CSc1ccccc1-2 | · | – | · | 35.5µM | · | –
CCCCn1c(=O)c2ccccc2n2c(=S)[nH]nc12 | – | – | – | ? | – | –
Cc1ccc(Sc2ccc(N)cc2C#N)cc1 | – | – | · | 22.4µM | · | ·
Cc1c(C(=O)NCc2ccccc2)sc2nc3n(c(=O)c12)CCCCC3 | · | – | · | ? | · | –
COc1ccc2c(c1)CCCN2C(=O)C1CCCN(S(=O)(=O)c2cccc3cccnc23)C1 (stereo not drawn) | · | · | · | · | · | –
O=C(COC(=O)/C=C/c1ccccc1)NC1CC1 | – | – | – | – | – | –
CN(C)NC(=S)NC(=O)C12CC3CC(CC(C3)C1)C2 | – | – | – | – | – | –
COc1ccc(C(=O)NC2CCCc3c2cnn3-c2cc(F)cc(F)c2)c(OC)n1 (stereo not drawn) | – | – | – | – | – | –
Fc1cccc(F)c1CSc1nc2ccccc2[nH]1 | – | – | – | 12.6µM | – | –
C(=C\c1nc(-c2ccncc2)no1)/c1ccccc1 | – | – | – | 11µM | – | –
C=CCSc1nc2ccccc2n1C(=O)/C=C/c1ccc(OC)c(OC)c1 | – | – | 31.6µM | – | – | –
O=C(NCc1ccccc1Br)c1ccc2nc(N3CCCCC3)sc2c1 | · | – | · | – | · | –
CC(=O)CC[C@H]1CC[C@]2(CCCN(C(=O)c3ccc4ccccc4n3)C2)O1 | · | · | · | · | · | –
COc1ccc(-c2ccc(C(=O)NC3CCCCC3)c3occc23)c(C)c1 | – | – | · | 13µM | · | –
C[C@H]1[C@H](NC(=O)c2ccc(Cl)c(Cl)c2)CC[C@@]23CCCN2C(=O)CCC[C@@H]13 | · | · | · | · | · | –
Cn1c(C(=O)NN)cc2cc(Oc3ccccc3)ccc21 | – | – | – | – | – | –
O=C(COC(=O)/C=C/c1cccc(Cl)c1)NC1CC1 | – | – | – | – | – | –
O=C(NCc1ccc2c(c1)CCN2C(=O)c1ccc(F)cc1)c1ccco1 | · | – | · | – | · | –
Cn1nc(C(=O)NCc2ccccc2)c2c1-c1ccccc1SC2 | · | – | · | 20µM | · | –
COc1cccc(C(=O)N2CCN(c3nc4cc(C)cc(C)c4cc3C#N)CC2)c1 | – | – | · | 35µM | · | –
SMILES | aSyn rescue | Abeta yeast res | AT treatment | TDP43 rescue | Mito fusion act | FUS yeast rescue
Cc1cc(F)ccc1NC(=O)C(C(C)C)N1Cc2ccccc2C1=O (stereo not drawn) | · | – | · | – | · | –
O=C(Nc1ccc(OCc2ccccc2)cc1)c1ccccc1 | – | – | – | – | – | –
Cc1csc2ncnc(N3CCN(C(=S)Nc4ccc(C(F)(F)F)cc4)CC3)c12 | – | – | – | 13µM | – | ?
Cc1c(C(=O)NCCc2ccc(Cl)cc2)sc2nc3n(c(=O)c12)CCCC3 | · | – | · | 17.8µM | · | ?
C=CCn1c(SCc2c(F)cccc2Cl)nnc1-c1ccco1 | – | – | – | 13µM | – | –
O=C(OCc1csc(Nc2ccccc2)n1)c1ccc(Cl)cc1 | – | ? | – | 10µM | ? | –
CC(=O)n1c(=O)c2ccccc2c(=O)n1-c1ccccc1 | – | – | – | 3.2µM | – | –
